Laboratory results reported in PubChem BioAssay (EPA / NIEHS).
Activity calls are given as the source filed them. How the source made its calls: active means hit-call score of the fitted dose curve at least 0.9, where 1 is the maximum; inactive means score below 0.9.

Columns and labels:
Settings in all cases: mRNA level, 48 h; actives raise or lower the signal
[1] = read-out: Tumor necrosis factor receptor superfamily member 6 (Homo sapiens) (UniProt P25445); test: LTEA_HepaRG_FAS: Life Technologies and Expression Analysis (LTEA) Assay for Fas cell surface death receptor (FAS) using HepaRG (AID 2283447)
Procedure, shortened: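 Differentiated HepaRG cells in serum-free induction medium were exposed 48 h to 8 half-log concentrations up to 100 uM in 0.5% DMSO, in duplicate. FAS mRNA was measured by qRT-PCR normalised to ACTB, GAPDH and POLR2A; bidirectional fit versus DMSO.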

[2] = read-out: Fatty acid synthase (Homo sapiens) (UniProt P49327); test: LTEA_HepaRG_FASN: Life Technologies and Expression Analysis (LTEA) Assay for Fatty Acid Synthase (FASN) using HepaRG (AID 2283448)
Procedure, shortened: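 HepaRG, 48 h exposure, 8-pt half-log series top 100 uM, 0.5% DMSO vehicle, duplicates. Readout: FASN transcript by Fluidigm qRT-PCR; housekeeping-normalized; bidirectional curve fit vs DMSO baseline.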

[3] = read-out: Cyclin D2 (CCND2), CCND2 (gene 894); test: LTEA_HepaRG_CCND2: Life Technologies and Expression Analysis (LTEA) Assay for Cyclin D2 (CCND2) using HepaRG (AID 2283449);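 further: CCND2 transcript measured by TaqMan qRT-PCR and normalised to three housekeeping genes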
Procedure, shortened: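 HepaRG, 48 h dosing, 8-pt half-log curve from 100 uM, 0.5% DMSO; duplicate wells. Readout: CCND2 transcript by microfluidic qRT-PCR, housekeeping-normalised; bidirectional fit vs DMSO baseline.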

[4] = read-out: Cyclin Dependent Kinase Inhibitor 1A (CDKN1A), CDKN1A (gene 1026); test: LTEA_HepaRG_CDKN1A: Life Technologies and Expression Analysis (LTEA) Assay for Cyclin Dependent Kinase Inhibitor 1A (CDKN1A) using HepaRG (AID 2283450)
Procedure, shortened: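 Cryopreserved HepaRG cells were plated and cultured 48 h, then switched to serum-free induction medium. Chemicals (eight half-log concentrations, top 100 uM, 0.5% DMSO) were applied for 48 h. Lysates underwent qRT-PCR for CDKN1A with housekeeping normalization.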

[5] = read-out: Cyclin D1 (CCND1), CCND1 (gene 595); test: LTEA_HepaRG_CCND1: Life Technologies and Expression Analysis (LTEA) Assay for Cyclin D1 (CCND1) using HepaRG (AID 2283451);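 on AC50: TaqMan qRT-PCR transcript level normalised to ACTB GAPDH and POLR2A housekeeping genes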
Procedure, shortened: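 Human liver HepaRG line; 48 h dosing, 8 conc. ≤100 uM, 0.5% DMSO; TaqMan qRT-PCR mRNA, 3 housekeeping genes; bidirectional curve fit vs DMSO.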

[6] = read-out: catalase (CAT), CAT (gene 847); test: LTEA_HepaRG_CAT: Life Technologies and Expression Analysis (LTEA) Assay for catalase (CAT) using HepaRG (AID 2283452)
Procedure, shortened: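 HepaRG cells in serum-free induction medium, 0.5% DMSO vehicle, exposed 48 h in duplicate over 8 half-log concentrations from 100 uM. CAT mRNA measured by qRT-PCR, normalized to ACTB, GAPDH, POLR2A; bidirectional fit versus DMSO.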

[7] = read-out: flavin-containing dimethylaniline monooxygenases 3 (FMO3), FMO3 (gene 2328); test: LTEA_HepaRG_FMO3: Life Technologies and Expression Analysis (LTEA) Assay for flavin-containing dimethylaniline monooxygenases 3 (FMO3) using HepaRG (AID 2283453)
Procedure, shortened: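 Eight-point concentration-response in serum-free HepaRG cultures (top 100 uM, 0.5% DMSO, 48 h). Read-out: FMO3 mRNA level normalized to three endogenous control genes, fitted bidirectionally versus vehicle.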

[8] = read-out: Cytochrome P450 (CYP1A1), CYP1A1 (gene 1543); test: LTEA_HepaRG_CYP1A1: Life Technologies and Expression Analysis (LTEA) Assay for Cytochrome P450 (CYP1A1) using HepaRG (AID 2283454)
Procedure, shortened: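 Induction of CYP1A1 mRNA in a human hepatic cell line was measured 48 h after dosing, with 1 mM phenobarbital as induction positive control and 0.5% DMSO vehicle as baseline for bidirectional curve fitting.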

[9] = read-out: CFLAR gene, CFLAR (gene 8837); test: LTEA_HepaRG_CFLAR: Life Technologies and Expression Analysis (LTEA) Assay for CFLAR gene using HepaRG (AID 2283455)
Procedure, shortened: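 qRT-PCR read-out (Fluidigm/TaqMan) of CFLAR mRNA, normalized to three housekeeping genes, in differentiated human HepaRG cells after 48 h chemical exposure; 8-point half-log series from 100 uM in 0.5% DMSO; bidirectional curve fitting versus DMSO.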

[10] = read-out: growth arrest and DNA damage 45 (GADD45A), GADD45A (gene 1647); test: LTEA_HepaRG_GADD45A: Life Technologies and Expression Analysis (LTEA) Assay for growth arrest and DNA damage 45 (GADD45A) using HepaRG (AID 2283458)
Procedure, shortened: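 HepaRG, 48 h exposure, 8 conc. (top 100 uM, half-log steps), 0.5% DMSO vehicle, duplicates. Read-out: qRT-PCR mRNA level, housekeeping-normalized (ACTB/GAPDH/POLR2A). Curves fit bidirectionally vs DMSO baseline.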

[11] = read-out: Forkhead box O3 (FOXO3), FOXO3 (gene 2309); test: LTEA_HepaRG_FOXO3: Life Technologies and Expression Analysis (LTEA) Assay for Forkhead box O3 (FOXO3) using HepaRG (AID 2283459)
Procedure, shortened: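 qRT-PCR readout of FOXO3 transcript, normalized to three housekeeping genes (ACTB, GAPDH, POLR2A); gain or loss fitted against 0.5% DMSO vehicle. HepaRG cells, 48 h chemical exposure, 8-point half-log series, top 100 uM.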

[12] = read-out: ABC Transporter (ABCB1), ABCB1 (gene 5243); test: LTEA_HepaRG_ABCB1: Life Technologies and Expression Analysis (LTEA) Assay for ABC Transporter (ABCB1) using HepaRG (AID 2283460)
Procedure, shortened: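 HepaRG, 48 h exposure, 8-pt half-log series from 100 uM, 0.5% DMSO vehicle, duplicates. Readout: ABCB1 transcript by Fluidigm TaqMan qRT-PCR, housekeeping-normalized; bidirectional curve fit vs DMSO baseline.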

[13] = read-out: growth arrest and DNA damage 45 (GADD45B), GADD45B (gene 4616); test: LTEA_HepaRG_GADD45B: Life Technologies and Expression Analysis (LTEA) Assay for growth arrest and DNA damage 45 (GADD45B) using HepaRG (AID 2283461)
Procedure, shortened: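 Values are bidirectional concentration-response fits against 0.5% DMSO controls. Underlying data: qRT-PCR mRNA levels in human HepaRG liver cells treated 48 h in serum-free induction medium, eight concentrations topping at 100 uM.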

[14] = read-out: ABC Transporter (ABCC3), ABCC3 (gene 8714); test: LTEA_HepaRG_ABCC3: Life Technologies and Expression Analysis (LTEA) Assay for ABC Transporter (ABCC3) using HepaRG (AID 2283462)
Procedure, shortened: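 Differentiated HepaRG liver cells receive test chemicals at eight concentrations (max 100 uM) for 48 h. Expression of ABCC3 is quantified by qRT-PCR against ACTB, GAPDH and POLR2A, and activity is fitted in both directions against the DMSO control.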

[15] = read-out: ABC Transporter (ABCB11), ABCB11 (gene 8647); test: LTEA_HepaRG_ABCB11: Life Technologies and Expression Analysis (LTEA) Assay for ABC Transporter (ABCB11) using HepaRG (AID 2283463)
Procedure, shortened: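 HepaRG, 48 h exposure, 8-pt half-log CRC top 100 uM, 0.5% DMSO vehicle, duplicates. Readout: TaqMan qRT-PCR of ABCB11 mRNA, housekeeping-normalized (ACTB/GAPDH/POLR2A). Bidirectional fit vs DMSO baseline.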

[16] = read-out: ABC Transporter (ABCC2), ABCC2 (gene 1244); test: LTEA_HepaRG_ABCC2: Life Technologies and Expression Analysis (LTEA) Assay for ABC Transporter (ABCC2) using HepaRG (AID 2283464)
Procedure, shortened: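 Gene expression of ABCC2 was determined by qRT-PCR in HepaRG cells exposed 48 h to chemicals (highest 100 uM, half-log dilutions). Activity was fitted in both directions relative to 0.5% DMSO vehicle.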

[17] = read-out: Forkhead box O1 (FOXO1), FOXO1 (gene 2308); test: LTEA_HepaRG_FOXO1: Life Technologies and Expression Analysis (LTEA) Assay for Forkhead box O1 (FOXO1) using HepaRG (AID 2283456)
Procedure, shortened: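 HepaRG, 48 h exposure, 8-pt half-log series from 100 uM in 0.5% DMSO, duplicates; Fluidigm qRT-PCR mRNA, housekeeping-normalised; bidirectional fit vs DMSO baseline.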

[18] = read-out: Broad substrate specificity ATP-binding cassette transporter ABCG2 (Homo sapiens) (UniProt Q9UNQ0); test: LTEA_HepaRG_ABCG2: Life Technologies and Expression Analysis (LTEA) Assay for ABC Transporter (ABCG2) using HepaRG (AID 2283465)
Procedure, shortened: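 HepaRG, 48 h exposure, 8-pt half-log series from 100 uM, 0.5% DMSO vehicle, duplicates. Readout: ABCG2 transcript by qRT-PCR (Fluidigm array), housekeeping-normalized; bidirectional curve fit relative to DMSO baseline.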

Measured: AC50

Fatty acid synthase (Homo sapiens), sequence (P49327 whole entry, looked up): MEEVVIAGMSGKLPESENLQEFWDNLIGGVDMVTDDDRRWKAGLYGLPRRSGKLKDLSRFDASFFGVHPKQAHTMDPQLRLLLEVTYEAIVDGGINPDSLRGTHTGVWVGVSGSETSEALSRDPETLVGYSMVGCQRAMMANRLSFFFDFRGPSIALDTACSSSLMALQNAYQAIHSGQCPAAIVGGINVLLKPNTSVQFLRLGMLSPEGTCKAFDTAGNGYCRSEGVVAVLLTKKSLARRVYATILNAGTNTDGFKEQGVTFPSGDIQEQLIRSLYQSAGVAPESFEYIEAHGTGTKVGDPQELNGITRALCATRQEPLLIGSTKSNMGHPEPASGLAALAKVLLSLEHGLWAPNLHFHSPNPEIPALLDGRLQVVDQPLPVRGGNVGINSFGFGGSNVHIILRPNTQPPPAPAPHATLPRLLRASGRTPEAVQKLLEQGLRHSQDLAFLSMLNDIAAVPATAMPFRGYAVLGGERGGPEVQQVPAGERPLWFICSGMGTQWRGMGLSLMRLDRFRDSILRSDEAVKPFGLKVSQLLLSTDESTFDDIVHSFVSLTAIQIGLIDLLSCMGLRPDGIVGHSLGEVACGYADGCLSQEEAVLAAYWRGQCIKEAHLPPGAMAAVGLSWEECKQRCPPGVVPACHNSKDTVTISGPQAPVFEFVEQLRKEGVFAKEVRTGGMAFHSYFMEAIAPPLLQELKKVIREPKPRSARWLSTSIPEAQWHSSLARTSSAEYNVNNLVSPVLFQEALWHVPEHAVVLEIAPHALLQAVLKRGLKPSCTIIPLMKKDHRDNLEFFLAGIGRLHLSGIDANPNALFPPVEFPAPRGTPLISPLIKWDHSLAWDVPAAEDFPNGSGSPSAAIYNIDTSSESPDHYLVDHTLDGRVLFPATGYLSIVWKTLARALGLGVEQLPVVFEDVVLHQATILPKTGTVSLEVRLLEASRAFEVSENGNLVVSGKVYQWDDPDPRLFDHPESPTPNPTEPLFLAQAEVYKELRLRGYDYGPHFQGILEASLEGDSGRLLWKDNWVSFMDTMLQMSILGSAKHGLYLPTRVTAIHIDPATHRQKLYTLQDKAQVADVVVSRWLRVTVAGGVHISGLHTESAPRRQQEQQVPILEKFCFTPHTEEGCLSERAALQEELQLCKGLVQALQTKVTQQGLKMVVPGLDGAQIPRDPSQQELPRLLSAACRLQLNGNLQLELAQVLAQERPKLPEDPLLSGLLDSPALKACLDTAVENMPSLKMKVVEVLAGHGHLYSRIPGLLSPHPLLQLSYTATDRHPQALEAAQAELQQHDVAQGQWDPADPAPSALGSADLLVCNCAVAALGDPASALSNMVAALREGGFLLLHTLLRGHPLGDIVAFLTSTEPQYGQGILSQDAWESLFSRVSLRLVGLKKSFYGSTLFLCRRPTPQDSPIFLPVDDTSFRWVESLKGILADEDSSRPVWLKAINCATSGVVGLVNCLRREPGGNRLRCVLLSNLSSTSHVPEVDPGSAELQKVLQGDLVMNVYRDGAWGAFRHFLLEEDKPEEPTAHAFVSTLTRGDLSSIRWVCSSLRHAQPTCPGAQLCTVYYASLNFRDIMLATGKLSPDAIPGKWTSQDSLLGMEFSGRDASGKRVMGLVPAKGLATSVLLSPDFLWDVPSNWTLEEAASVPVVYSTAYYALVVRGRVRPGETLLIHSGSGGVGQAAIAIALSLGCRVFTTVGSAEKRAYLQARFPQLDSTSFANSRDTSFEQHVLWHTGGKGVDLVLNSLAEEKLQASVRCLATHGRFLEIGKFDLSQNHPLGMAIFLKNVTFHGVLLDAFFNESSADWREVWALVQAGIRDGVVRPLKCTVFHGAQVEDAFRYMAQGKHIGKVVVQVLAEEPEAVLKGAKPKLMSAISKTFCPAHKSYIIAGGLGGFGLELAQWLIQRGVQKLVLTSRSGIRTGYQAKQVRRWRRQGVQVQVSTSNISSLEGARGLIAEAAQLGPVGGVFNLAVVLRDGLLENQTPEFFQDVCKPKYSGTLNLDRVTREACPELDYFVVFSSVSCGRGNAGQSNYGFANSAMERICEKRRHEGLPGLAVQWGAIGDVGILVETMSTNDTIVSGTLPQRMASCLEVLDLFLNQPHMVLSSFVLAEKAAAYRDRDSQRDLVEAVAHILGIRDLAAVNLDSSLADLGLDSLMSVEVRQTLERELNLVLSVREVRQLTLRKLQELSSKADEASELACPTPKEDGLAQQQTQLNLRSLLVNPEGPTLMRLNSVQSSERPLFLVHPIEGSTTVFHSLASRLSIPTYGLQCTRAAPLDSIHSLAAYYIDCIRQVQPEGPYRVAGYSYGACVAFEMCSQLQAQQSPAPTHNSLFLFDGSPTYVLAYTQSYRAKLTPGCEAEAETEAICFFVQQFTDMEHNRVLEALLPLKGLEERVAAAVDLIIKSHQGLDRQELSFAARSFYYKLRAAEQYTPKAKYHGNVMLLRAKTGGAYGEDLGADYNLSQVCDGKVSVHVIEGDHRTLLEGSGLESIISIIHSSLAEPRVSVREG
Broad substrate specificity ATP-binding cassette transporter ABCG2 (Homo sapiens), sequence (Q9UNQ0 whole entry, looked up): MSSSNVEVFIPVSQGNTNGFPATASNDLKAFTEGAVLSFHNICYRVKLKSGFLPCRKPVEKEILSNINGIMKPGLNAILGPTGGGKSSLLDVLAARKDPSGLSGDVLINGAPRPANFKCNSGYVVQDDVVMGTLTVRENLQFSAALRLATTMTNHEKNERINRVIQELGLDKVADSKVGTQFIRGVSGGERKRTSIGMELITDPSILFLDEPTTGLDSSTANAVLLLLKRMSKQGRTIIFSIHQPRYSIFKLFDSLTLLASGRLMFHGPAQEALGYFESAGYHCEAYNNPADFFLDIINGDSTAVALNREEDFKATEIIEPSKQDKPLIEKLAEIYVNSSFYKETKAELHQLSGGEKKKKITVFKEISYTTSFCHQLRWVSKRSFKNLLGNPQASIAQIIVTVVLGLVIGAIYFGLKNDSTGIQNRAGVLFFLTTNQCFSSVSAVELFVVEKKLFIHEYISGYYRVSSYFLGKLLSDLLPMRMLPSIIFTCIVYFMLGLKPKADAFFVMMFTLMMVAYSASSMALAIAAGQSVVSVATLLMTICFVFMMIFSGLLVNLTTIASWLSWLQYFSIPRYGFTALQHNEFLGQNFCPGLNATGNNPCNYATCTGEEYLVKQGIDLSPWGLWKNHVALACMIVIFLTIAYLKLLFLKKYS

CCc1nc(N)nc(N)c1-c1ccc(Cl)cc1
active: [4] 70.2 µM | [6] 30.6 µM | [7] 69.4 µM | [10] 27200 nM | [14] 74.5 µM | [15] 33 µM
not listed: [17] | [18]
inactive: all other assays above

CCCCCCCC(=O)OC
active: [7] 12.1 µM
not listed: [5] | [15] | [18]
inactive: all other assays above

O=C1CCCCC1
active: [10] 72.7 nM
not listed: [15]
inactive: all other assays above

CC(C)COC(=O)CCCCC(=O)OCC(C)C
not listed: [15] | [17] | [18]
inactive: all other assays above

CN(C)CCCN1c2ccccc2Sc2ccc(Cl)cc21
active: [2] 12.5 µM | [4] 50 µM | [5] 50 µM | [6] 50 µM | [8] 27.1 µM | [9] 71.3 µM | [13] 89.7 µM | [15] 24.7 µM | [16] 89.6 µM
inactive: [1] | [3] | [10] | [11] | [12] | [14] | [18]

c1ccc2occc2c1
not listed: [15]
inactive: all other assays above

CC1(C)C(=O)NC(=O)N1CO
active: [8] 50 µM
not listed: [5] | [15] | [18]
inactive: all other assays above

CCCCCCCCCCCCCCOS(=O)(=O)O
active: [8] 72.7 µM
not listed: [17]
inactive: all other assays above

CC(=O)OC1CC(C)OC(C)O1 (centres undefined)
active: [8] 50 µM
not listed: [5] | [17]
inactive: all other assays above

CN(C)C(=O)NC1(c2ccccc2)CCN(CC[C@@]2(c3ccc(F)c(F)c3)CN(C(=O)c3ccccc3)CCO2)CC1
active: [2] 29.5 µM | [7] 57 µM | [8] 47 µM | [12] 1.86 µM | [14] 47 µM | [15] 1.96 µM | [16] 3.81 µM
not listed: [5] | [17]
inactive: all other assays above

CN(C)CCCN(C)CCCN(C)C
not listed: [3] | [17]
inactive: all other assays above

O=[Si]=O
active: [8] 76.6 µM
not listed: [1] | [3]
inactive: all other assays above

CCCC(=O)O
active: [10] 99.3 nM
not listed: [5] | [11]
inactive: all other assays above

CC(C)OC(=O)C(C)(C)Oc1ccc(C(=O)c2ccc(Cl)cc2)cc1
active: [8] 50 µM | [10] 53.6 nM
not listed: [2] | [15] | [17]
inactive: all other assays above

C=CCc1ccc(OC)c(OC)c1
active: [10] 9920 nM
not listed: [5] | [17]
inactive: all other assays above

CC(N)=O
active: [10] 256 nM
not listed: [3] | [17] | [18]
inactive: all other assays above

O=C(O)c1cccnc1
not listed: [3] | [5] | [15] | [17]
inactive: all other assays above

CCCCCCC(C=O)=Cc1ccccc1
not listed: [3] | [15] | [17]
inactive: all other assays above

NC1CCCCC1
not listed: [5] | [15]
inactive: all other assays above
